# Screening data from PubChem BioAssay.
# CSC inhib – cancer stem cell inhibition; cancer stem cell-like cells viability, luminescence; inhibition, % at 7.5 µM; 300,000 compounds, 1.1% hits; in the data active = inhibition above about 75%; inconclusive = no clear call, values can overlap the other calls; tested in HMLE shEcad cells
# Beta cell apopt – beta cell apoptosis inhibition | INS-1E cytokine-induced death, ATP luminescence, 48 h; percent of positive-control rescue, neutral wells zero | protection from apoptosis, % (no concentration beside the values) | AID 435005 | 300,000 compounds, 0.8% hits;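 active = Every replicate reaches about 75%, or at least half do and their mean reaches it too, limit read from the data; inconclusive = At least half of replicates reach the limit but their mean does not; inactive = Under half of replicates reach the limit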;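 also: 0% = cytokine-treated negative control wells and 100% = positive control rescue; higher means more ATP so stronger rescue from cytokine killing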
# Mdm2 MdmX PPI – human Mdm2/MdmX binding inhibition. 330,000 compounds, 3% hits. inhibition, % at 8 µM. AID 485346. SaOS-2 split-luciferase Mdm2/MdmX complementation, luminescence. O15151+Q00987;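 active = inhibition of at least 50% at 8 µM in the primary screen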
# Target sequence (O15151 whole entry, looked up): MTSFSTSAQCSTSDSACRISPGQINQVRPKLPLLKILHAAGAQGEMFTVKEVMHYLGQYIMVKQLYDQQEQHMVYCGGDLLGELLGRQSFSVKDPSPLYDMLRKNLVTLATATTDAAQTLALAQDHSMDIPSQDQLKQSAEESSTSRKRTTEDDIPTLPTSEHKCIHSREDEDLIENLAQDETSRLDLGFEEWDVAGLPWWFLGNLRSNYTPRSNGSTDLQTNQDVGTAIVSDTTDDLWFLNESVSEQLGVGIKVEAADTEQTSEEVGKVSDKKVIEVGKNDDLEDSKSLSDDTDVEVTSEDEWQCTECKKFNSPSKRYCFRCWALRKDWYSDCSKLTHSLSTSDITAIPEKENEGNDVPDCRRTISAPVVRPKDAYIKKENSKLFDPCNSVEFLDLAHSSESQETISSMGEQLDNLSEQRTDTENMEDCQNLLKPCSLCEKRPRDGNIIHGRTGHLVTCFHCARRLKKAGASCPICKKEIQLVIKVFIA
# Target sequence (Q00987 whole entry, looked up): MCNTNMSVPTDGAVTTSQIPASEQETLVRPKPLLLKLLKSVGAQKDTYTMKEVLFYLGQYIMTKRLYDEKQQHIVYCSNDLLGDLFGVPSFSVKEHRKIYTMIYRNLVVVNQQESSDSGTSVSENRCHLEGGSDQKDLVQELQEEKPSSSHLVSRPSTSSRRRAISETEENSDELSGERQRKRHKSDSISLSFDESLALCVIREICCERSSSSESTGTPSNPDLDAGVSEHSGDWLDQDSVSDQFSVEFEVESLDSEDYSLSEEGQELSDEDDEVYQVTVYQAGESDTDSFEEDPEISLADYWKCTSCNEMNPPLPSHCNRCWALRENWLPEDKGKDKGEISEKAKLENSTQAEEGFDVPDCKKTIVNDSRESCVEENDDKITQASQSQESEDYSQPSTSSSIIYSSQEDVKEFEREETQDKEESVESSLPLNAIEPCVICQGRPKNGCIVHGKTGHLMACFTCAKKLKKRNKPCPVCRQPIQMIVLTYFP
# MPTP block – blocks calcium-induced mitochondrial swelling. inhibition, % at 10 µM. isolated mouse mitochondria, Ca2+ swelling absorbance, 30 min. AID 602449. 360,000 compounds, 1.4% hits;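 active = inhibition of 50% or more, scaled per plate between neutral and stimulator controls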;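 also: 0% = DMSO wells given calcium and 100% = 1 mM EGTA wells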
# Calb FLC – C. albicans growth modulation with fluconazole | C. albicans CaCi-2 (fluconazole-resistant clinical isolate) + fluconazole, Alamar Blue growth, 48 h | 300,000 compounds, 0.57% hits | growth inhibition, % (no concentration beside the values);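 active = growth inhibition above about 58% in most replicates, limit read from the data, passing the limit was not always enough; inconclusive = exactly half the replicates above a set limit; inactive = most replicates below a set limit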;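 also: all wells also contain fluconazole at 8 µg/ml as a sub-toxic cotreatment; 0% = median of DMSO wells and 100% = median of geldanamycin control wells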
# * hit, by the source's call; ? = inconclusive; / = not tested or not shown. Compounds with a hit are over-represented: about 4.8% of the library has one in this group of screens.
SMILES,CSC inhib,Beta cell apopt,Mdm2 MdmX PPI,MPTP block,Calb FLC
Cc1c(Cl)cccc1NC(=O)CCNC(=O)N1CC(=O)Nc2ccccc21,-0.8,1.7,3.1,-2.1,5.4
CC(C)c1nc2sc3c(=O)[nH]cnc3c2c2c1CCC2,15.5,1.6,-17.3,8.4,60.0
CCOC(=O)c1c(-c2ccccc2Cl)cn2ccccc12,11.5,-9.3,7.7,2.2,90.7*
Oc1c(CN2CCN(c3ccccc3)CC2)cc(Br)c2cccnc12,113.9*,98.0*,/,-0.5,101.6*
Cc1ccc(-c2csc(NC(=O)C[n+]3cc(-c4ccccc4)n4c3CCC4)n2)cc1,3.3,9.9,18.0,1.9,2.6
CCNC(=S)NNC(=O)c1cc(-c2cccc(C)c2)nc2ccccc12,10.8,42.1,-10.2,4.9,115.9*
O=C(NCc1ccco1)c1cc(-c2ccc3c(c2)OCO3)on1,82.0*,2.6,-49.1,0.5,-7.4
CCOc1ccc(C(=O)/C=C/c2cn(CN3CCN(C)CC3)c3ccccc23)cc1,99.9*,-1.4,-59.5,1.7,/
Cc1c(Cl)cnc(NC(=O)CSc2nncs2)c1Cl,-6.4,-0.6,5.8,-0.6,112.2*
CCCNC(=O)[C@H]1N2C(=O)c3c(ccc(OC)c3OC)C2SC1(C)C (stereo partly specified),-3.3,-4.4,-3.8,-0.2,-6.0
COc1ccc(C2CC=C(C(C)=O)CN2S(=O)(=O)c2ccccc2)cc1 (stereo unspecified),/,/,/,-0.9,/
CCS(=O)(=O)c1ccc(O)c(NC(=O)NC2CCCCC2)c1,-10.1,1.5,11.0,-0.4,1.1
N#C/C(=N\Nc1ccc(Cl)cc1)C(=N)N1CCCCCC1,10.4,0.4,-135.2,1.3,-2.3
CCCOc1ccc(N2C(=O)CC(SC(=NC)Nc3ccc(F)cc3)C2=O)cc1 (stereo unspecified),-2.3,0.1,-15.2,1.2,-7.0
CC(C)C[C@H]1CNC(=O)C(=O)N1C[C@@H]1CCCN1C[C@H](CC(C)C)N1C[C@H](Cc2ccccc2)N(CCc2ccccc2)C(=O)C1=O,/,/,/,-2.4,/
CCNC(=S)NNC(=O)c1nn(C)c(C)c1Cl,5.7,-1.6,6.3,-1.7,119.2*
CCCN(CCC)Cc1cc(=O)oc2ccc3ccccc3c12,/,/,/,0.5,/
Cc1[nH]n(-c2ccccc2)c(=O)c1/C=N\NC(=O)C1COc2ccccc2O1 (stereo unspecified),7.6,78.4*,7.7,0.0,-2.8
CC(C)n1c(N2CCN(C(=O)Nc3ccc(Cl)cc3)CC2)nc2ccccc21,-12.2,-1.1,34.1,8.6,73.1*
Cc1cc(NC(=O)/C=C/c2ccc(Br)cc2)no1,39.6,1.4,-6.5,1.5,6.8
CCOc1cc(N2CCOCC2)c(OCC)cc1NS(=O)(=O)c1cc(NC(C)=O)ccc1OC,-16.8,-2.7,5.1,0.5,4.8
CSc1cnc2c(N)nc(N(C)C)nc2n1,-4.5,-1.2,23.9,-0.8,95.1*
CCC(=O)N1c2ccccc2NC2=C(C(=O)CC(c3ccco3)C2)C1c1ccco1 (stereo unspecified),-8.6,/,4.9,0.1,-3.6
Cc1ccsc1/C=N/NS(=O)(=O)c1ccc([N+](=O)[O-])cc1,-6.8,-3.3,16.4,1.5,101.2*
O=C1CC(N(CCc2ccccc2)C(=S)Nc2cc(Cl)ccc2Cl)C(=O)N1c1c(Cl)cccc1Cl (stereo unspecified),106.7*,29.9,31.5,-2.7,1.3
SMILES,CSC inhib,Beta cell apopt,Mdm2 MdmX PPI,MPTP block,Calb FLC
S=C(NCCc1ccccc1)Nc1ccc(Nc2ccccc2)cc1,20.3,91.7*,41.5,1.3,30.9
Cc1ccc(Nc2cc(C)c3ccc(O)cc3n2)cc1C,86.5*,-0.3,-2.4,6.6,11.7
N#CC1=C(SCC(=O)c2ccc(Cl)cc2)NC2=C(C(=O)CCC2)C1c1ccco1 (stereo unspecified),92.8*,8.0,40.2,-3.6,57.9
c1ccc(-c2nnnc3ccccc23)cc1,/,-10.3,20.9,0.4,18.8
COc1ccc(-c2cc(=O)oc3cc(OCC(C)=O)ccc23)cc1,-4.7,1.7,11.6,-1.2,9.8
CCc1ccc(OCC(=O)NC(NC(=S)Nc2ccc(C)cc2C)C(Cl)(Cl)Cl)cc1 (stereo unspecified),-9.2,95.2*,19.2,-0.4,-14.2
O=C(OCc1c(-c2ccccc2)ncc2ccccc12)c1ccc(F)cc1,-9.8,4.7,9.0,0.0,/
C=CCNC(=S)N/N=C/c1ccc(-c2ccc(OC)cc2)o1,10.3,14.5,16.6,-1.8,104.5*
Cc1[nH]n(-c2cccc3ccccc23)c(=O)c1/C=N/NC(=O)c1cccc([N+](=O)[O-])c1,9.6,6.8,20.0,5.6,79.5*
CC(C)CC(N)c1csc(Nc2cc(Oc3ccccc3)ncn2)n1 (stereo unspecified),/,/,/,3.4,/
CC(=O)Nc1ccc(S(=O)(=O)N2CCSc3ccccc32)cc1,61.8,7.9,47.8,1.6,/
C=CCC1(CC=C)CCCN1C(=O)c1cc(COc2cccc(OC)c2)on1,11.8,4.5,16.7,1.3,-24.1
N#CC(C#N)=C1C=CC=CN1/C(=C\c1ccco1)C(=O)c1ccc(-c2ccccc2)cc1,75.1*,16.3,/,-1.9,/
COC(=O)[C@H]1C[C@@]2(O)CN(S(=O)(=O)c3ccc(C)cc3)C[C@@]2(OC(=O)Nc2c(C)noc2C)C[C@H]1C(=O)OC,/,/,/,3.4,/
CCc1cc2c(=O)nc3n(c2s1)Cc1ccccc1/C3=C(/O)c1ccc(F)cc1,80.7*,7.0,48.7,4.4,13.5
CCc1nnc(NC(=O)CSc2nnc3c(n2)[nH]c2ccccc23)s1,-26.3,-0.6,14.7,-0.1,10.4
COc1cc(NC(=O)Nc2cccc(Cl)c2)c(OC)cc1NC(=O)CN1CCCCC1,114.7*,8.1,38.6,7.5,/
O=C(Nc1ccc(OC(=O)c2ccco2)cc1)c1ccco1,-7.8,-0.6,-12.2,-1.4,-1.6
CCCc1ccc(S(=O)(=O)NCCc2ccncc2)cc1,-0.8,9.7,2.6,8.3,-1.0
Cc1cccc(OCCN2CSC(=S)N(C)C2)c1,58.1,1.1,36.2,2.2,-1.2
CN(C)CCCN(C(=O)c1ccc(S(=O)(=O)N(C)C2CCCCC2)cc1)c1nc2ccc(F)cc2s1,-10.0,3.1,33.9,0.1,-8.7
CCc1ccc(C2c3[nH]c4ccccc4c3CCN2C(=O)CN2CCN(CC)CC2)cc1 (stereo unspecified),23.0,12.5,29.6,-3.4,-9.7
CCOc1ccccc1/C=C/C(=O)N1CCN(C(=O)c2ccco2)CC1,-12.4,-3.1,7.0,-0.1,/
COc1cc(OC)cc(-c2cc3ccc(OC)cc3cn2)c1,93.5*,36.2,-147.1,0.5,/
CCCCC(C(=O)NC1CCCC1)N(C(=O)c1snc(C(N)=O)c1N)c1ccc(F)cc1 (stereo unspecified),/,5.3,15.6,1.5,13.6
SMILES,CSC inhib,Beta cell apopt,Mdm2 MdmX PPI,MPTP block,Calb FLC
O=C(Nc1ccc(OCc2ccccc2Cl)cc1)c1cccnc1,61.0,36.0,23.9,1.2,114.2*
O=C(Nc1ccc(Cl)c(Cl)c1)Nn1cnnc1,-11.4,-9.8,22.5,40.8,7.5
Cc1ccc2[nH]c3nc(N/N=C/c4cccc(O)c4)nnc3c2c1,80.8*,-3.1,20.1,0.3,4.3
CC(=O)N(Cc1ccc(F)cc1)C1=C(NCc2ccccc2)C(=O)c2ccccc2C1=O,/,/,/,0.8,89.3*
O=c1c2ccccc2nc(N/N=C/c2ccc(O)cc2)n1O,-13.0,-1.1,-9.8,-8.7,-7.9
Cc1cccc(C(=O)Nc2ccc(C(=O)Nc3ccc(O)cc3)cc2)c1,94.6*,2.1,29.1,0.8,3.7
